From PubChem
LASV entry inh: qHTS for Inhibitors of binding or entry into cells for Lassa Virus | Lassa virus pseudotype entry inhibition, cell reporter | Potency, µM (series often up to 37.9 µM), most hits filed as inhibitors | 300,000 compounds, 1.2% hits | AID 540256, 2011; calls by dose curve; tested in HEK293 cells; note: nearly all actives have a fitted effect of over 50% in size
HCMV inh: qHTS Assay for inhibitors of the human cytomegalovirus (HCMV) | 410,000 compounds, 4.5% hits | HFF cells, HCMV-luciferase reporter, 72 h; stronger effect = lower value | AID 1259415, 2018 | activity change, negative = inhibition, % at 57.5 µM; in the data active = activity change below about -60%; inconclusive = no clear call, values can overlap the other calls; inactive = above about -39%
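After 16 h attachment at 37C, HFF cells received test compound and HCMV-luciferase (1 PFU/cell); reporter luminescence read 72 h later, data normalized against buffer-only and known inhibitor Salinomycin.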
Vaccinia mCherry: qHTS for Stage-Specific Inhibitors of Vaccinia Orthopoxvirus: mCherry Reporter Primary qHTS; Vaccinia virus mCherry reporter infection, fluorescence; Potency, µM (doses to about 36.5 µM), most hits filed as inhibitors; 310,000 compounds, 0.63% hits; calls by dose curve; tested in A549 cells; note: nearly all actives have a fitted effect of over 35% in size
FMDV antiviral: High Throughput Screening for Foot and Mouth Disease Virus Antivirals; FMDV antiviral cell-based qHTS; Potency, µM (series often up to 57.9 µM), usual class: inhibitors; 410,000 compounds, 1.2% hits; calls by dose curve; tested in HEK293T cells; note: read-out not given here; nearly all actives have a fitted effect of over 45% in size
Marburg entry inh: qHTS for inhibitors of binding or entry into cells for Marburg Virus; Marburg virus pseudotyped entry inhibition, cell reporter; Potency, µM (series often up to 37.8 µM), most hits filed as inhibitors; 300,000 compounds, 1.8% hits; calls by dose curve; tested in HEK293 cells
Vaccinia Venus: qHTS for Stage-Specific Inhibitors of Vaccinia Orthopoxvirus: Venus Reporter Primary qHTS; Vaccinia virus Venus reporter expression, fluorescence; Potency, µM (series often up to 36.5 µM), actives largely listed as inhibitors; 330,000 compounds, 0.46% hits; calls by dose curve; tested in A549 cells; note: nearly all actives have a fitted effect of over 30% in size
A number is an active result; - = inactive; ? = inconclusive; . = no result shown; ! = not active in a repeat. Most compounds without a hit are left out; they make up all but 6.5% or so of the library.

SMILES	LASV entry inh	HCMV inh	Vaccinia mCherry	FMDV antiviral	Marburg entry inh	Vaccinia Venus
C=CCN1C(=O)N/C(=C/c2ccc(N3CCOCC3)o2)C1=O	-	-63	.	.	?	.
CCc1ccc(S(=O)(=O)NCCc2csc3nc(-c4ccccc4)nn23)s1	-	-79	-	-	.	-
CCN(c1ccccc1)S(=O)(=O)c1cc(C(=O)Nc2ccc(F)c(F)c2)ccc1F	14.1µM	-90.9	?	11.2µM	?	?
O=C(c1[nH]c(C(F)(F)F)nc1-c1ccccc1)N1CCc2ccccc2C1	.	-	-	-	.	-
O=C(c1cc(-c2ccccc2)nc2ccccc12)N1CCCc2ccccc21	-	-63	-	-	?	-
CCOc1ccc(N)c(SSc2cc(OCC)ccc2N)c1	.	-98.2	-	-	.	-
CC(NC(=O)C1CCOCC1)c1nnc2n1CCN(Cc1ccc3cccnc3c1)CC2 (centres undefined)	.	.	-	-	.	-
COc1ccc(CCn2c(C)cc(C(=O)CSc3nnc(N)s3)c2C)cc1	?	.	-	28µM	?	-
CCc1ccc(-n2c(SCc3nc(-c4cc(OC)ccc4OC)no3)nnc2-c2ccccc2)cc1	?	?	-	-	?	-
CN(C)CC[C@@H](c1ccc(Br)cc1)c1ccccn1	?	?	-	-	8.9µM!	-
CC(=O)N1CCN(C(=O)c2[nH]c(C(F)(F)F)nc2-c2ccccc2)CC1	.	-	-	-	.	-
Cc1ccc(Cn2c(N3CCN(C)CC3)nc3c2c(=O)[nH]c(=O)n3C)cc1	-	-	-	-	?	-
OC1(C#CCN2CCCC2)CCCCC1	.	-	.	-	.	.
COc1ccc(NC(=O)c2ccc3c(c2)S(=O)(=O)c2ccccc2C3=O)cc1	.	-62.8	-	-	.	-
O=C(c1ccccc1)N1CC2ON=C(c3c(F)cccc3Cl)C2C1 (centres undefined)	.	-	.	.	.	.
CC(C)[C@H](NC(=O)c1ccccc1F)C(=O)OCCN1C(=O)c2ccccc2C1=O	-	-	-	-	-	-
Cc1cn2c(=O)cc(COc3ccc(Cl)cc3)nc2s1	-	-	-	-	-	-
COc1ccc(N(C(=O)c2snc(C(N)=O)c2N)C(C(=O)NC2CCCCC2)c2ccc(C)o2)cc1 (centres undefined)	?	-70	-	-	?	-
COc1cccc(OC)c1OCCOc1ccc(C(=O)c2ccccc2)cc1	?	-65.8	-	31.6µM	?	-
COc1ccc(/C=N/NC(=O)c2ccoc2C)cc1CN1CCN(c2ccc(F)cc2)CC1	.	-	.	-	.	.
CCCCCN1C(=O)c2cc(OC)ccc2[C@@]2(C(=O)OCC)Cc3cc(OC)ccc3[C@@H]12	.	-105	?	3.2µM	.	?
COc1cccc(C2=NOC(C(=O)Nc3cc(C)on3)C2)c1 (centres undefined)	-	-102	-	-	-	-
COc1ccc([N+](=O)[O-])cc1N(CC(=O)NCCC1=CCCCC1)S(C)(=O)=O	?	-	-	-	-	-
CC(C)(C)c1ccc(NC(=O)N2CCCN(c3ccc([N+](=O)[O-])cn3)CC2)cc1	?	-73.0	-	31.6µM	-	?
Clc1ccccc1-c1cncnc1NCc1cccs1	.	.	.	-	.	.
SMILES	LASV entry inh	HCMV inh	Vaccinia mCherry	FMDV antiviral	Marburg entry inh	Vaccinia Venus
CCC(Sc1nc2nccnc2c(=O)n1Cc1ccc(OC)cc1)C(=O)NC1CCCCC1 (centres undefined)	-	-	-	7.08µM	.	-
CC(C)NC(=O)NC1N=NC(Nc2ccc(Cl)cc2)=N1 (centres undefined)	.	.	.	.	-	.
CC(=O)c1cccc(OC(=O)c2cc(S(=O)(=O)N3CCOCC3)ccc2N2CCCC2)c1	.	-	.	-	.	.
S=C(NCC1(c2ccccc2)CCCC1)Nc1ccccc1	.	-97	.	-	.	.
O=c1nc(/C=C/c2cc([N+](=O)[O-])ccc2Cl)cc(C(F)(F)F)[nH]1	-	-68	.	-	-	.
Cn1c(CCN2CCCCC2)nc2cc(NC(=O)COc3ccccc3)ccc21	.	-73	.	-	.	.
CCCCN(C(=O)CSc1nncn1-c1ccccc1)c1c(N)n(Cc2ccccc2)c(=O)[nH]c1=O	-	-62	.	-	-	.
